Data published in the supplement of paper PMC6555819.

These sequences were tested on LXRb:RXRa (NR concentration 270 nM, RXRa partner concentration 90 nM) (assay: PBM binding z-score (relative to random genomic background probes); higher = stronger binding; sequences stand for … in GC…GCGATTGACAGCGTAGAATGAAGG).
Protocol: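 Protein-binding microarray (Agilent 4x180K custom design, double-stranded 60-nt probes: 5' GC cap, 34-nt variable region, 24-nt constant primer region; full probe sequence given). Purified or IVT nuclear receptor:RXRα heterodimers (3:1 NR:RXRα, mostly 270:90 nM) or homodimers were incubated for 1 h in PBS with 2% milk and no ligand, then detected with Alexa488 antibodies. Fluorescence from o1-orientation probes (~5 replicates averaged) was converted to z-scores against 500 random hg19 background probes. Variable regions are seed direct-repeat (DR0–DR5) sites, all their single-nucleotide variants and half-site ablations.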

Sequence	PBM binding z-score
TAGCCTAGGTCGTTCAGGGGCCAGTATAGAAAGC	0.582
GCTGCTAGGTCAACTGATGGTCACCTAAAGCTCG	2.31
CCTTACGGGTAACGAGGTTATAGCACGACGAGCG	0.414
AATACAGGGTCACGAGGCCAGAGTAGGTACGAAT	4.97
CGTCTAAGGTCATAGGAGGTCAGTGAAGACAGAT	6.9
TCTGCTAGGTCAACGTTGGTCAGCTAATCTGCTA	1.61
GCTGCTAGGTCAACTGATGGTCAACTAAAGCTCG	2.47
TGTCAATGTTCAAAGGTAACGTAAGTATCCACAC	0.772
TAGCCTAGGTTATGGGCCAGTATACCACGCGAAC	0.13
TTACCAAGGTGAACGGTCGTTGATGCACGCCTTG	0.334
TAGCCTAGGTCATGCGGGCCAATATAGTGTCGGC	1.9
TAGCCTAGGTCATTCAGGGGCCAGCATAGAAAGC	3.03
AGTCAAAGTTTATCTAGGTAACGTAAGATATGCT	0.175
ACTCGGATGACAAAGGTCAGAGCTACGCCAGTGA	3.36
CGAACTAGGTCGTCCAGGACAGTGAATACATTGA	0.123
CGTCCGAGGTCATAGGAGGTCAGTGAAGACAGAT	6.8
AGTCAAAGTTCATCTAGGTAACATAAGATATGCT	3.93
TTGCCTAGGTCATTGGGCCAGTATAGTACGCATC	2.28
TACCCTAGGTCATTCAGGGGCCAGTATAGAAAGC	4.5
AGAATGAGGTCATACGTAGATCAGGGAAGAAAGT	5

Sequence	PBM binding z-score
AGTCAAAGTTGAGGACGAGGTAACGTAAAGCACG	-0.0986
AATAAAGGGTCATCGTAGGCCAGAGTACGCACAG	5.46
CGAACGAGGTCACCAGGACAGTGAAGAGGTTGGA	4.94
CAAACTAGGTCAAGGTCTAAGTCGGTTTGTGCCA	1.6
CTATGTAGGTTAAGGGAGTCATTCAGTTTGAAAG	0.642
CCTACTGGGCCATTCAGAGGTCAATGATCATATG	3.64
CATACAGGGTCGGCTAGGCCAGAGTAGGGACGGC	-0.242
AGTCAAAGTTCATCTAGGTCACGTAAGATATGCT	4.9
CCTACTGGGCCAAAGAGGTCATTGATGCCGATAA	3.65
CCTAGTGGGCCAAGGTCATTGATCAGTCAAAGCA	2.79
CGTCCAAGGTCATAGAGGTCAGTGAATGCCGAGT	5.69
CGTCCGAGGTCAAGGTCAGTGAAAGAGACTCGAA	5.26
ACTTACGGCTCAACGAGGTTATAGCACGCGTATA	0.741
CCTACTCGGCCAAAAAGGTCATTGATGCCGATAA	4.63
ACTCGGAGGACAAAGGTCAGGGCTACGCCAGTGA	3.29
GCTGCTAGTTCAACTGATGGTCAGCTAAAGCTCG	0.0556
ATCGAAAGGTCGACGCGGTGAGTATACACCGTTT	2.25
AATACAGGGTCATCTTAGGCCAGAGTACGCACAG	5.12
TAGCCTAAGTCATGCGGGCCAGTATAGTGTCGGC	-0.501
GCTGCTAGGTCAACTGATGGTCATCTAAAGCTCG	2.18
